Bioassay records (PubChem BioAssay)
TRPV1 ag = human TRPV1 agonism; Q8NER1; TRPV1-expressing cells, Fluo-8 calcium influx, agonist mode; activation, % at 8.33 µM; 0.19% of 320,000 active; AID 540275; in the data active = activation above about 80%; inconclusive = between about 30% and that limit; also: 0% is about no effect
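Fluo-8 calcium influx in TRPV1-expressing cells, kinetic read (ex 480/em 520 nm). Compound added and read 3 min for agonist activity, followed by capsaicin at EC20 final and 2 min further read for enhancement.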
TRPV1 PAM = human TRPV1 potentiation | potentiation, % at 8.33 µM | TRPV1-expressing cells, Fluo-8 calcium influx, capsaicin EC20 potentiation | 0.02% of 320,000 active | Q8NER1; in the data active = potentiation above about 80%; inconclusive = between about 30% and that limit; also: 0% is about no effect
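Cells expressing TRPV1 were dye-loaded with Fluo-8 and read kinetically: 10 s baseline, 3 min after compound (agonist portion), then 2 min after EC20 capsaicin (allosteric enhancer portion). Calcium-bound dye fluorescence at 480/520 nm.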
KCNH2 3.1 block = KCNH2 3.1 (human) potassium channel inhibition. U2OS KCNH2 3.1, thallium flux FluxOr; stronger effect = lower value. activity change, % (tested at about 1.8 µM). 0.95% of 340,000 active;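 active = maximum activity change below -70%; inconclusive = maximum activity change from -70% to -50%; inactive = maximum activity change above -50%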;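 also: thallium influx rate constant from kinetic fluorescence after stimulation buffer; % is scaled to controls: 0 for no effect and ±100 for the full control effect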
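Normalized rate constant (relative to positive and negative DMSO controls) derived from a 2 min kinetic fluorescence read after stimulation; U2OS cells expressing the 3.1 isoform via virus at 1.77 x 10^8 /mL.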
KCNH2 WT inh = KCNH2 (human, wildtype) channel inhibition; activity change, % at 1.84 µM; 0.37% of 340,000 active; Q12809; U2OS, BacMam KCNH2, thallium flux FluxOr; stronger effect = lower value;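 active = maximum activity change below -70%; inconclusive = maximum activity change between -70% and -50%; inactive = maximum activity change above -50%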; also: % is scaled to controls: 0 for no effect and ±100 for the full control effect
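U2OS cells were transduced with wild-type KCNH2 virus (2.03 x 10^8 / mL) for 4 h at room temperature, then cultured overnight at 37 C. Thallium flux was read with FluxOr dye. Rate constants were normalized to DMSO controls.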
Active calls of the source: *; i = inactive; ? = inconclusive; . = no result given. The list is not random: actives were taken first. Their share in the collection is about 1.2%.

SMILES	TRPV1 ag	TRPV1 PAM	KCNH2 3.1 block	KCNH2 WT inh
COc1ccc2sc(SCCCS(=O)(=O)O)[n+](CCCS(=O)(=O)[O-])c2c1	-0.5	-16.1	-203.4*	-156.2*
N#Cc1ccncc1Sc1ccc(Cl)cc1	6.4	24.4	-7.5	-7.8
COc1ccc(/C=N/NC(=O)c2ccoc2C)cc1CN1CCN(c2ccc(F)cc2)CC1	-4.5	10.0	-110.2*	-48.6
Cc1noc(C)c1S(=O)(=O)N(C)C[C@H]1Oc2ccc(NC(=O)Cn3cnnn3)cc2C(=O)N([C@H](C)CO)C[C@@H]1C	.	.	-6.3	-5.4
C=CCc1cccc2cc(C(=O)Nc3cccc(C(=O)O)c3)c(=O)oc12	-1.9	-1.7	-2.3	5.8
CCOc1ccc2c(c1)C(c1ccc(C)cc1)=NNC(c1ccc(OC)cc1)=N2	1.3	-2.5	-93.7*	-39.9
Cc1ccc(NC(=O)C2CCCN(C(=O)c3ccc(Cl)cc3)C2)cc1 (stereo unspecified)	?	-17.8	-6.5	-3.7
Cc1ccc(NC(=O)CCN2CCN(C/C=C/c3ccccc3)CC2)cc1	-0.2	12.4	-86.2*	-96.0*
Cn1c(CCN2CCN(c3ccccn3)CC2)nc2cc(NS(=O)(=O)c3ccc(Cl)cc3)ccc21	2.0	27.2	-103.5*	-80.2*
CC(C)(C)C(=O)CSc1ncnc2c1cnn2Cc1ccccc1	90.2*	-12.8	22.0	-3.9
Cc1nnc(SCC(=O)Nc2cc(S(=O)(=O)N3CCCC3)ccc2Cl)n1C1CC1	-3.3	2.5	-96.7*	1.0
COc1ccc(C(=O)NC(=S)N2CCOCC2)cc1Br	-3.9	-5.1	3.2	1.2
Cc1ccc(NC(=O)c2ccc(NCCN)c([N+](=O)[O-])c2)cc1	6.2	1.7	-2.6	8.8
CC1CCN(c2ccc(C=O)o2)CC1	-4.2	-3.6	-195.9*	.
NC(=O)COC(=O)CC(c1ccccc1)c1ccccc1	25.1	-26.2	-94.1*	8.3
O=C(c1ccc(-n2cccc2)cc1)N1CCN(Cc2ccccc2)CC1	18.2	-22.0	?	-72.7*
Cc1ccc(C)c(C(=O)CCC(=O)Nc2ccc(N3CCN(C)CC3)cc2C)c1	.	.	-121.8*	-47.8
CCOC(=O)CNC(=O)C1(NC(=O)CNC(=O)OCc2ccccc2)CCCC1	.	.	-2.2	5.0
O=C(CCN1CCN(C/C=C/c2ccccc2)CC1)Nc1ccc(Cl)cc1	15.6	-6.6	-99.0*	-38.4
CCCCC(=O)Nc1ccc(C(=O)NNC(=O)c2ccco2)cc1	1.3	1.8	-12.6	-153.7*
CN(/N=C/c1ccc(-c2ccc([N+](=O)[O-])cc2)o1)c1ccccc1	13.7	11.6	-71.6*	-37.6
COc1ccccc1NCCC(=O)OCC(=O)Nc1ccccc1F	.	.	6.4	-4.8
CCN(C(=O)CSc1nc2ccccc2n1C)C1CCS(=O)(=O)C1 (stereo unspecified)	1.8	-6.7	14.5	-6.5
O=C(CNc1cc(S(=O)(=O)N2CCOCC2)ccc1N1CCCC1)Nc1ccc(Cl)cc1	.	.	0.9	5.5
O=C(COC(=O)C1CCN(c2ccc(C(F)(F)F)cn2)CC1)c1ccc(F)cc1	-0.3	?	-78.5*	-43.6
SMILES	TRPV1 ag	TRPV1 PAM	KCNH2 3.1 block	KCNH2 WT inh
O=C(COC(=O)c1ccc(Cl)nc1)c1ccc2c(c1)OCCO2	4.7	3.6	13.2	-106.5*
CCc1cccc2sc(N3CCN(C(=O)c4ccc([N+](=O)[O-])o4)CC3)nc12	?	-2.9	-14.5	-3.8
CCCNC(=S)N1CCC(C(=O)c2ccc(F)cc2)CC1	23.2	-25.8	-8.2	1.5
CC(Sc1nc(-c2ccccc2)c(-c2ccccc2)[nH]1)C(=O)NCC1CCCO1 (stereo unspecified)	.	.	14.3	0.3
COc1ccccc1/C=C/C=c1\sc2nc(=O)c(Cc3ccccc3)nn2c1=O	4.8	-12.7	-162.8*	-140.0*
Cc1ccc(S(=O)(=O)N2C[C@@H](C)[C@]3(C2)[C@H](O)[C@H](OC(=O)NC2CCCC2)C[C@H]2C(=O)N(c4ccccc4)C(=O)[C@H]23)cc1	.	.	10.8	-8.5
Cc1ccc(NC(=O)CSc2nnc(C)n2CC2CCCO2)cc1 (stereo unspecified)	-2.6	0.9	-0.5	.
COc1ccc(CCN2C(=O)NC(NS(=O)(=O)c3ccccc3)(C(F)(F)F)C2=O)cc1OC (stereo unspecified)	0.8	-1.6	9.1	5.8
